The record followed here is ChEMBL document CHEMBL1961873, “Compounds: GSK PKIS; Assays: Nanosyn kinase panel” (2012).

What is called inhibition is the change of the read-out against control, counted positive when it falls.

Test [1] concerns the target T1, Mitogen-activated protein kinase 12 (Homo sapiens) (UniProt P53778).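 Note: values are averaged p38gamma kinase inhibition readings, compounds tested at 1 µM.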
T1 sequence (whole entry): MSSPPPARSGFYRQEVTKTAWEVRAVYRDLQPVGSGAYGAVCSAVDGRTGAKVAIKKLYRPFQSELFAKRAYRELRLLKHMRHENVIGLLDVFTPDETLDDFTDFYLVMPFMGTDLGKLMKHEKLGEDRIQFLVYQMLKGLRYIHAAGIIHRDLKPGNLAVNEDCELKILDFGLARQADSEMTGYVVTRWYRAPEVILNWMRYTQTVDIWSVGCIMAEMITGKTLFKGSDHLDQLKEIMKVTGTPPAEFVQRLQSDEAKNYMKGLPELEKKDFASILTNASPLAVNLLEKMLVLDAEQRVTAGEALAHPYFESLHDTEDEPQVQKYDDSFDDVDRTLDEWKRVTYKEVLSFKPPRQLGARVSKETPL
Particulars: at 1 µM.

The target of test [2] is SRSF protein kinase 1 (Homo sapiens) (UniProt Q96SB4). The following applies: at 0.1 µM.
Test [3] shares this target. The following applies: at 1 µM.
Test [4] deals with Phosphatidylinositol 4,5-bisphosphate 3-kinase catalytic subunit alpha isoform (Homo sapiens) (UniProt P42336). The following applies: at 0.1 µM.
The target is the same in test [5]. Particulars: at 1 µM.
In test [6] the target is T2, Phosphatidylinositol 4,5-bisphosphate 3-kinase catalytic subunit delta isoform (Homo sapiens) (UniProt O00329).
T2 sequence (whole entry): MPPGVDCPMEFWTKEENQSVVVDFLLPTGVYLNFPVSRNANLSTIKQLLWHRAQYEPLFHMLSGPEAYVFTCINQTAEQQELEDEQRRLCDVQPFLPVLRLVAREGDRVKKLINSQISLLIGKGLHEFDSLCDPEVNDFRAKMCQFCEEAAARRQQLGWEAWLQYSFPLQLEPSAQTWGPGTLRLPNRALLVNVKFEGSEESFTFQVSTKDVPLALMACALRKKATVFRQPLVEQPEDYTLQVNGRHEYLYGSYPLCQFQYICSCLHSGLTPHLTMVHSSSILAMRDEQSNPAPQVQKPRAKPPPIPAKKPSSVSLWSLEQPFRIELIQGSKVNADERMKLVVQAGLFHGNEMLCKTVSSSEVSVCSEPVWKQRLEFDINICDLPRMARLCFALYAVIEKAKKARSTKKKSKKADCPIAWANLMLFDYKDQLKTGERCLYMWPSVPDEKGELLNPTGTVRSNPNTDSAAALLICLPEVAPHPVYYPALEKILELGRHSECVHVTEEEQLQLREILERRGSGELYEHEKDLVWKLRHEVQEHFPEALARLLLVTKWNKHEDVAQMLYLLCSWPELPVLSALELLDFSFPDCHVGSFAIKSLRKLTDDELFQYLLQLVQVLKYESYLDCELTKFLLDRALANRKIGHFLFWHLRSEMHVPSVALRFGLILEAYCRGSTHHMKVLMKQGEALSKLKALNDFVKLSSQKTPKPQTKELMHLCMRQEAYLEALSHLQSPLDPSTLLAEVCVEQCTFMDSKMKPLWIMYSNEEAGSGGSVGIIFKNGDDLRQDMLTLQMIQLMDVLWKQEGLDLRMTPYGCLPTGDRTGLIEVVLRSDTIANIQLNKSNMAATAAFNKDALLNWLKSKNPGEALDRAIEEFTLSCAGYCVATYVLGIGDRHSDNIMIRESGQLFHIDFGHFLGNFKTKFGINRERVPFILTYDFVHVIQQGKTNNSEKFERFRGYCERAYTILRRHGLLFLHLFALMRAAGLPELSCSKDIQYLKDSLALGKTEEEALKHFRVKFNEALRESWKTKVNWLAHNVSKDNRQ
The following applies: at 0.1 µM.

Test [7] concerns the target T2, Phosphatidylinositol 4,5-bisphosphate 3-kinase catalytic subunit delta isoform (Homo sapiens). The following applies: at 1 µM.
Test [8] has as its target Phosphatidylinositol 4-kinase beta (Homo sapiens) (UniProt Q9UBF8). Particulars: at 0.1 µM.
The target is the same in test [9]. Particulars: at 1 µM.
Test [10] deals with Sphingosine kinase 1 (Homo sapiens) (UniProt Q9NYA1). The following applies: at 0.1 µM.
The target is the same in test [11]. Particulars: at 1 µM.
The target in test [12] is T3, Sphingosine kinase 2 (Homo sapiens) (UniProt Q9NRA0).
T3 sequence (whole entry): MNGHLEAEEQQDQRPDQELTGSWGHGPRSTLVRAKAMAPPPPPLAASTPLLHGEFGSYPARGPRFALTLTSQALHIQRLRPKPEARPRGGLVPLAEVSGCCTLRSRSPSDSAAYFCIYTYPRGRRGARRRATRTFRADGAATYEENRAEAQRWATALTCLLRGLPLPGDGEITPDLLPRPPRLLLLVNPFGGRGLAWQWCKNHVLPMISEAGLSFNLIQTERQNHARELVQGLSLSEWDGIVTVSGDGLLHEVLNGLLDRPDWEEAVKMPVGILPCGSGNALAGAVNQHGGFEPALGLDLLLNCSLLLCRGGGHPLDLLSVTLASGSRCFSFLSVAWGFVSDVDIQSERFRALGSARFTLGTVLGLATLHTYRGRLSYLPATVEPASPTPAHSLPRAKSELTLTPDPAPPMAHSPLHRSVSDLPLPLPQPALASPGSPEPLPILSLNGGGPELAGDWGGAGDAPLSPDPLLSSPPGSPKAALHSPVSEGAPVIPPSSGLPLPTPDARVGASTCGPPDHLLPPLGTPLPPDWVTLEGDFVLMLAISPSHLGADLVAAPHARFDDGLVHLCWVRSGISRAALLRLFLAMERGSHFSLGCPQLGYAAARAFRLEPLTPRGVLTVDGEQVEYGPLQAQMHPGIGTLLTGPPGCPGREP
The following applies: at 0.1 µM.

The target of test [13] is T3, Sphingosine kinase 2 (Homo sapiens). Particulars: at 1 µM.
Test [14] has as its target Casein kinase II subunit alpha (Homo sapiens) (UniProt P68400). The following applies: at 0.1 µM.
Test [15] has the same target. Particulars: at 1 µM.
In test [16] the target is T4, Inhibitor of nuclear factor kappa-B kinase subunit alpha (Homo sapiens) (UniProt O15111).
T4 sequence (whole entry): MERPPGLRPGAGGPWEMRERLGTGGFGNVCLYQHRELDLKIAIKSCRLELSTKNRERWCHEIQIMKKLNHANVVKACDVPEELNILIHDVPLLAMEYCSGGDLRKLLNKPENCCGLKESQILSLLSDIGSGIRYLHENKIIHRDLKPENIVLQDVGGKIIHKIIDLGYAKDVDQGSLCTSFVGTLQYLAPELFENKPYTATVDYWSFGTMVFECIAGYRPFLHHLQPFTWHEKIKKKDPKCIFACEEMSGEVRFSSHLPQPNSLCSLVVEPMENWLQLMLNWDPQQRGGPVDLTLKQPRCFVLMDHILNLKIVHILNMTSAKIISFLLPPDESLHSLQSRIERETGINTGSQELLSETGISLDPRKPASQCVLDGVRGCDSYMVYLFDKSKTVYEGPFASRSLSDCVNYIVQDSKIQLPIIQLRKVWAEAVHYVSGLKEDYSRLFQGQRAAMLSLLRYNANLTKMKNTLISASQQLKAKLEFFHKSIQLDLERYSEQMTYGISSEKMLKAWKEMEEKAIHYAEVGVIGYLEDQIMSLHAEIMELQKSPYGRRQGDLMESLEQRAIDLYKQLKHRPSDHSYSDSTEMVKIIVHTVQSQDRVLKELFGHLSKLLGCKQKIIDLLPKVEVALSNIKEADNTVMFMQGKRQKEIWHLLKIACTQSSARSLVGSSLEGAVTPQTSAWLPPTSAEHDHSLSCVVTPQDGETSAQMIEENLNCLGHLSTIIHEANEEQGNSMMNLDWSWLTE
Particulars: at 0.1 µM.

For test [17], the target named is T4, Inhibitor of nuclear factor kappa-B kinase subunit alpha (Homo sapiens). Particulars: at 1 µM.
Test [18] concerns the target T5, Inhibitor of nuclear factor kappa-B kinase subunit beta (Homo sapiens) (UniProt O14920).
T5 sequence (whole entry): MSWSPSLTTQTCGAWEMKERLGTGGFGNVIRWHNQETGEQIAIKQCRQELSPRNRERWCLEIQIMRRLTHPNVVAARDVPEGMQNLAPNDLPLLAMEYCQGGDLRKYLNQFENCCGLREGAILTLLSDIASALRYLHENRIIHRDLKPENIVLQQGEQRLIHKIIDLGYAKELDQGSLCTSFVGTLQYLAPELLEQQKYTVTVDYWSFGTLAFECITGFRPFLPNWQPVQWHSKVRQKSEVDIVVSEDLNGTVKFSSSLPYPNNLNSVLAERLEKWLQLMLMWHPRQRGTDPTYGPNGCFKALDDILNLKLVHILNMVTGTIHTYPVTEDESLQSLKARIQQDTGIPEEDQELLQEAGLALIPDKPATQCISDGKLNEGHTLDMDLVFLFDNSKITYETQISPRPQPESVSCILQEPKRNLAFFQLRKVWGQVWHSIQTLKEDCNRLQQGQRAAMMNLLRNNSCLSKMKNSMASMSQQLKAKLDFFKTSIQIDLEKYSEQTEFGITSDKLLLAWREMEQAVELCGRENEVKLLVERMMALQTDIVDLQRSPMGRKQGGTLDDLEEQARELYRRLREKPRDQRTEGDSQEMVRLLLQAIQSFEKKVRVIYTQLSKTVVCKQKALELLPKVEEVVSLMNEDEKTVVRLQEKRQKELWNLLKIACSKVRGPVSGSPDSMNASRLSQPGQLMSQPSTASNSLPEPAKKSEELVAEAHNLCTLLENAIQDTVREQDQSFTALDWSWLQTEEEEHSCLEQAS
Particulars: at 0.1 µM.

Test [19] deals with T5, Inhibitor of nuclear factor kappa-B kinase subunit beta (Homo sapiens). The following applies: at 1 µM.
In test [20] the target is T6, Inhibitor of nuclear factor kappa-B kinase subunit epsilon (Homo sapiens) (UniProt Q14164).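 Note: mean inhibition of IKKε reported, from the GSK PKIS dataset.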
T6 sequence (whole entry): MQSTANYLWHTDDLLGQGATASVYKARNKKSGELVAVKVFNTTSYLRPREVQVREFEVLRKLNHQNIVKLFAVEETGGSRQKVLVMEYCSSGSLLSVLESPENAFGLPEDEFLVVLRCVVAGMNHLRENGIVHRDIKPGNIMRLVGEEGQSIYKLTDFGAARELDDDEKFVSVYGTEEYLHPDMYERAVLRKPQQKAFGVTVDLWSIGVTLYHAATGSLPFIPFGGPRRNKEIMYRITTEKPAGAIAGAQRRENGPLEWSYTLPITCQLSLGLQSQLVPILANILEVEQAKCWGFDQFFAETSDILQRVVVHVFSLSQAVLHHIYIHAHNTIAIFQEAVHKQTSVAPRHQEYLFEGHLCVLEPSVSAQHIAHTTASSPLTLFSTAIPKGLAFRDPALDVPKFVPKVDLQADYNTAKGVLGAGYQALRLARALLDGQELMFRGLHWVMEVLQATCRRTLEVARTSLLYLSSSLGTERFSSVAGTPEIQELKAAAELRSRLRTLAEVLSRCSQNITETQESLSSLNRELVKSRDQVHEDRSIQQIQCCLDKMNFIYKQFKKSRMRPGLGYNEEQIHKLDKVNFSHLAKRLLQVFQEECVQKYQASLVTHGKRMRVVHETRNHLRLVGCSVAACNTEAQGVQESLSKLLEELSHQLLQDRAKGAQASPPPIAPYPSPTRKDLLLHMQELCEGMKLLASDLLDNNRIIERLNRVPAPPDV
The following applies: at 0.1 µM.

Sequence of SRSF protein kinase 1 (Homo sapiens) (Q96SB4 whole entry): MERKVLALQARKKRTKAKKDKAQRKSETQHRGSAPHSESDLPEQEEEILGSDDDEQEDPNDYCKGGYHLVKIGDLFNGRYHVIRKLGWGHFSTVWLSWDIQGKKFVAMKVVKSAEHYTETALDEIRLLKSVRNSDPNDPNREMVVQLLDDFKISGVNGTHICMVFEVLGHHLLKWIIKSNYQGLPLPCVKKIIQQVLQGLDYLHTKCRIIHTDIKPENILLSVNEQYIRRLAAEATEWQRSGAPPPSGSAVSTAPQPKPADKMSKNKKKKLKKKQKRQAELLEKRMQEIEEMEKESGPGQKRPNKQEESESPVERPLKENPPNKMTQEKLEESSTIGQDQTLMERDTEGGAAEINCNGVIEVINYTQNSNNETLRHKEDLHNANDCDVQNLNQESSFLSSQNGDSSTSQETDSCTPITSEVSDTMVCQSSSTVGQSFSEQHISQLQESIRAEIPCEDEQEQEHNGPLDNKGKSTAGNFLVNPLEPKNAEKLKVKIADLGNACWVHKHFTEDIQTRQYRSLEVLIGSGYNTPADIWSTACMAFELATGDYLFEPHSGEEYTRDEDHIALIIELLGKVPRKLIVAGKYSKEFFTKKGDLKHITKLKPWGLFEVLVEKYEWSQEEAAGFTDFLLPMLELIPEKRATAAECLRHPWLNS
Sequence of Sphingosine kinase 1 (Homo sapiens) (Q9NYA1 whole entry): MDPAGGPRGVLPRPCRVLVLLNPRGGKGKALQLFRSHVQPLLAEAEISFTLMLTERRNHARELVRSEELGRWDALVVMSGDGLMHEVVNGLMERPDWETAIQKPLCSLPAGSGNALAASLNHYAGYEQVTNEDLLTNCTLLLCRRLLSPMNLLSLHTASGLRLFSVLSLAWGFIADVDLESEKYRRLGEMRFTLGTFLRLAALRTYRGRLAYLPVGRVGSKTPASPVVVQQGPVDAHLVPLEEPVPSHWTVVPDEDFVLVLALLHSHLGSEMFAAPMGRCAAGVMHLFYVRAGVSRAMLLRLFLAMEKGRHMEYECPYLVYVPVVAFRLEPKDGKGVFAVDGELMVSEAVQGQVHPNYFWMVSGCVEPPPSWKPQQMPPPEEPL
Sequence of Casein kinase II subunit alpha (Homo sapiens) (P68400 whole entry, looked up): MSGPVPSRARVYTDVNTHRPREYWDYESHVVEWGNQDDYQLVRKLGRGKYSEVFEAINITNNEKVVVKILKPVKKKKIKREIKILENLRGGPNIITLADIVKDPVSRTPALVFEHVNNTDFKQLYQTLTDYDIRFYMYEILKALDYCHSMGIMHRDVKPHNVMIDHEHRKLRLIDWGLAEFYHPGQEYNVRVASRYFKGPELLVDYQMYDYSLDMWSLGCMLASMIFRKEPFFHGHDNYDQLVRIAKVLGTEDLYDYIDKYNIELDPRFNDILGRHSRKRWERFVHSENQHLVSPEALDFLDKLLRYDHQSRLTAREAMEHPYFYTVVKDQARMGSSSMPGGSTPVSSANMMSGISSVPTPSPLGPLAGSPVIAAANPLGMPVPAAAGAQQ
Sequence of Phosphatidylinositol 4-kinase beta (Homo sapiens) (Q9UBF8 2-816 limits assumed): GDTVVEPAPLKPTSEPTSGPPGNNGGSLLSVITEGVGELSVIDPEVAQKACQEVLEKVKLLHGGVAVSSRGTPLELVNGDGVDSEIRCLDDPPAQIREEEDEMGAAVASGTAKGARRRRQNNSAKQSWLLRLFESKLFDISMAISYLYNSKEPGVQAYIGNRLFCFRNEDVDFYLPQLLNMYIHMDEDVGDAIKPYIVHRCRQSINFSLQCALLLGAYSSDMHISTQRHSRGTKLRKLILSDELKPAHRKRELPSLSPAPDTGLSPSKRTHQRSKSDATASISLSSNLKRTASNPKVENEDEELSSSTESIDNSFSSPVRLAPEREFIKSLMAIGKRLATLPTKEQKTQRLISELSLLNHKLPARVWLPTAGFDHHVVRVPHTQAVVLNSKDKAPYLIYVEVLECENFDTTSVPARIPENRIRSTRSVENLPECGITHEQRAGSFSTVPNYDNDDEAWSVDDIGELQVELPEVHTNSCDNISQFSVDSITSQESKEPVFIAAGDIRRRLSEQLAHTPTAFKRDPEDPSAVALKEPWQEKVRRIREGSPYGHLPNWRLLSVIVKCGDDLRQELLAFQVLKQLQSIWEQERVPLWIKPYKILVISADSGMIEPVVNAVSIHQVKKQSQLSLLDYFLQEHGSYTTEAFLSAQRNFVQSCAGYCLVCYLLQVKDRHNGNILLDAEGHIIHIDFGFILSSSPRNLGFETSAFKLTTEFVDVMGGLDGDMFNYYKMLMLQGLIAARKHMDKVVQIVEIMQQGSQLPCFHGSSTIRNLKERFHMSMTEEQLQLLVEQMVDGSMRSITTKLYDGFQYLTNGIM
Sequence of Phosphatidylinositol 4,5-bisphosphate 3-kinase catalytic subunit alpha isoform (Homo sapiens) (P42336 whole entry, canonical isoform): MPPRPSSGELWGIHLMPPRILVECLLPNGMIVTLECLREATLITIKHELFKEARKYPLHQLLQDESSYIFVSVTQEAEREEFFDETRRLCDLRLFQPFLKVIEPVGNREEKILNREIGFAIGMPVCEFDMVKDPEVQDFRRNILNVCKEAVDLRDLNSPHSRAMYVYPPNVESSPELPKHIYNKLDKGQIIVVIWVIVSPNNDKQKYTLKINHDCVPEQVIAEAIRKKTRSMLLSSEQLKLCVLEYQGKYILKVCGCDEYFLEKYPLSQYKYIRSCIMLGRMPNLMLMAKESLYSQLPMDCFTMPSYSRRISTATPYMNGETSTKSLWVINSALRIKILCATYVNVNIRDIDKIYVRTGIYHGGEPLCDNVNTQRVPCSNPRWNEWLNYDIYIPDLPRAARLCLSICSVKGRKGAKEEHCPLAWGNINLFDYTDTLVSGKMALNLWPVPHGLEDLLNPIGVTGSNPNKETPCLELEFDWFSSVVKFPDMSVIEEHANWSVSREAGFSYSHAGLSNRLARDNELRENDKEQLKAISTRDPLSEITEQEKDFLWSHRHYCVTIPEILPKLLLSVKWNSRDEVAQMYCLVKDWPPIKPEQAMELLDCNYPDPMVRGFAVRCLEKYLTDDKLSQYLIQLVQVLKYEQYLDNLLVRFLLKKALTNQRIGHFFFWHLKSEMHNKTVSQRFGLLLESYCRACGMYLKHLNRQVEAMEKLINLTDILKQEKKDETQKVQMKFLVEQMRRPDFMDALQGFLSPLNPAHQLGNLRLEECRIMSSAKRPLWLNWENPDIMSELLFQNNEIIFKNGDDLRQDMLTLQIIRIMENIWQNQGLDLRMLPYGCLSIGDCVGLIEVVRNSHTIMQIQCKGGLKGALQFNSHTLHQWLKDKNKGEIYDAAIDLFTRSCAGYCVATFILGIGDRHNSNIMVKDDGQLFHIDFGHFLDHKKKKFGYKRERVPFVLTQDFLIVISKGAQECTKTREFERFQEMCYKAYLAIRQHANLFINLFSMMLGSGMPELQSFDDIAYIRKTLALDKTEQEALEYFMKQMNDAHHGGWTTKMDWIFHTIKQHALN

For the molecule `COc1cc2ncn(-c3cc(OCc4ccccc4C(F)(F)F)c(C(N)=O)s3)c2cc1OC`, the inhibition in [1] was 6.13%; in [2] it was -1.32%; in [3], 0.47%; in [4] it was 4.61%; in test [5], 18.7%; in test [6] it was 2.08%. For the same molecule, the inhibition in test [7] was 15.9%; in [8] it was -3.15%; in [9], 1.79%; in test [10], 1.28%; in test [11], -5.26%; in test [12], 0.75%. The inhibition in [13] is -2%; in test [14], 7.47%; in test [15] it was 8.83%; in test [16], 9.42%; in test [17], 3.6%; in test [18], 5.69%. Moreover, the inhibition in [19] stood at 5.75%; in [20], 6.51%.
Turning to `CS(=O)(=O)CCNCc1ccc(-c2ccc3ncnc(Nc4ccc(OCc5ccccc5)c(Cl)c4)c3c2)o1`, the inhibition in [1] is 6.3%; in [2] it was -1.42%; in test [3] it was 1.52%; in [4] it was -1.12%; in [5] it was -0.19%; in test [6], -2.16%. Also, the inhibition in [7] was -1.17%; in [8] it was -0.03%; in test [9], 3.61%; in test [10], 1.23%; in [11], 2.51%; in test [12], 1.2%. Moreover, the inhibition in test [13] is -1.85%; in test [14] it was -1.12%; in test [15], 1.71%; in test [16], -2.26%; in [17] it was 2.45%; in test [18], -1.73%. The inhibition is 0.03% in test [19] and 0.17% in test [20].
Turning to `O=C1Nc2ccc(C(=O)c3ccco3)cc2C1=Cc1cc(Cl)c(O)c(Cl)c1`, the inhibition is 5.17% in test [1]; -1.28% in [2]; 1.6% in [3]; 21.6% in test [4]; 69.1% in test [5]; 8.04% in test [6]. The inhibition is 24.9% in test [7]; 37.4% in test [8]; 80.7% in [9]; 7.33% in test [10]; -1.68% in [11]; 1.43% in test [12]. Moreover, the inhibition was found to be 1.2% in [13]; 18% in test [14]; 55.2% in test [15]; 2.59% in test [16]; 8.32% in test [17]; 5.21% in test [18]. Also, the inhibition in [19] amounted to 2.45%; in test [20], 24.9%.
